Experimental data: article PMC6212833
In all, about 2,000 compounds were measured (“B-score”: median about -0.0024, highest 2% from about 4 on). What follows is part of a selection rich in the highest values, with near analogues and random picks from the rest.

test system: Balamuthia mandrillaris (ATCC PRA-291) trophozoites, axenic culture; test: primary screen, b score; details: 20 µM
Method in brief: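 Trophozoites (3,000/well) in axenic medium exposed to library drugs at 20 µM in 0.2% DMSO for 72 h; viability by CellTiter Glo luminescence at 2, 4 and 8 h. Controls: vehicle and freeze-thaw amoeba lysate; B-score corrects row, column and edge effects.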

SMILES	B-score
CN/C(=C\[N+](=O)[O-])NCCSCc1csc(CN(C)C)n1	-0.177
CN/C(=C\[N+](=O)[O-])NCCSCc1ccc(CN(C)C)o1	14.6
CN/C(=C/[N+](=O)[O-])NCCSCc1ccc(CN(C)C)o1	-2.02
COC(=O)/C=C/C(=O)OC	1.25
COc1ccc(NS(=O)(=O)c2ccc(N)cc2)nn1	4.49
Nc1ccc(S(=O)(=O)Nc2ccc(Cl)nn2)cc1	1.1
COc1cc(NS(=O)(=O)c2ccc(N)cc2)ncn1	3.08
CNC[C@H](O)[C@@H](O)[C@H](O)[C@H](O)CO [757068-L1]	-0.164
Cc1scc2c1N(C(=O)CN1CCN(C)CC1)c1ccccc1NC2=O	-4.76
N#Cc1nn(-c2c(Cl)cc(C(F)(F)F)cc2Cl)c(N)c1S(=O)C(F)(F)F (centres unmarked)	0.119
OC[C@@H]1CC[C@H](n2cnc3c(O)ncnc32)O1	0.384
C#C[C@]1(O)CCC2C3CCC4=CC(=O)CC[C@@H]4C3CCC21CC (some centres unmarked)	-1.87
C#C[C@]1(O)CCC2C3CCC4=CC(=O)CC[C@@H]4C3CC[C@@]21C (some centres unmarked)	0.0185
C#C[C@]1(O)CC[C@H]2[C@@H]3CCC4=CC(=O)CC[C@@H]4[C@H]3CC[C@@]21C	5.5
CO/N=C(\C(=O)N[C@@H]1C(=O)N2C(C(=O)O)=C(CSc3nc(=O)c(=O)[nH]n3C)CS[C@H]12)c1csc(N)n1	-0.496
CC(C[N+](C)(C)C)OC(N)=O (centres unmarked)	1.72
CC(=O)[C@H]1CCC2C3CC=C4C[C@@H](O)CC[C@]4(C)C3CC[C@@]21C (some centres unmarked)	-1.35
N=C(N)c1ccc(N=NNc2ccc(C(=N)N)cc2)cc1	9.37
Nc1c2ccccc2nc2ccccc12	-0.407
CC(=O)c1ccc2c(c1)N(CCCN(C)C)c1ccccc1S2	0.888
COc1cc(C(=O)NCCCCCC(=O)O)cc(OC)c1OC	-2.61
CC1=C(/C=C/C(C)=C/C=C/C(C)=C\C(=O)O)C(C)(C)CCC1	1.46
NC(=O)c1cc[n+](CC2=C(C(=O)O)N3C(=O)[C@@H](NC(=O)Cc4cccs4)[C@H]3SC2)cc1	0.071
CCC(C)n1ncn(-c2ccc(N3CCN(c4ccc(OC[C@H]5CO[C@](Cn6cncn6)(c6ccc(Cl)cc6Cl)O5)cc4)CC3)cc2)c1=O (some centres unmarked)	5.45
CCC(C)n1ncn(-c2ccc(N3CCN(c4ccc(OCC5COC(Cn6cncn6)(c6ccc(Cl)cc6Cl)O5)cc4)CC3)cc2)c1=O (centres unmarked)	-1.07
CC(C)N1CCN(c2ccc(OC[C@H]3CO[C@](Cn4cncn4)(c4ccc(Cl)cc4Cl)O3)cc2)CC1	2.03
